{
  "source": "PubChem BioAssay (EPA / NIEHS)",
  "note": "Values joined by “and” are separate entries in the source; they are usually repeats but may differ in a detail not shown here. Equal entries are not always repeated. Some structures have more than one record in an assay (separate samples or runs), and their calls can disagree. Active and inactive are the calls of the source. The calls were made as follows: active = hit-call score of the fitted dose curve at least 0.9, where 1 is the maximum; inactive = score below 0.9.",
  "data": [
    {"read-out": "Monokine induced gamma interferon (MIG), CXCL9 (gene 4283)", "assay": "BSK_SAg_MIG: BioMAP Diversity Plus: SAg Assay for Monokine induced gamma interferon (MIG) Biomarker Activity (AID 2283092)", "conditions": "primary human HUVEC with PBMC; actives raise or lower the signal", "procedure,_shortened": "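ELISA readout of MIG/CXCL9; primary human umbilical vein endothelial cells co-cultured with peripheral blood mononuclear cells; 24 h post-dose; gain/loss fit vs DMSO baseline.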", "values": [
      {"smiles": "COc1cccc(O)c1", "outcome": "inactive"},
      {"smiles": "O=C(O)CCC(F)(F)C(F)(F)C(F)(F)C(F)(F)C(F)(F)C(F)(F)F", "outcome": "inactive"},
      {"smiles": "CN(Cc1cnc2nc(N)nc(N)c2n1)c1ccc(C(=O)N[C@@H](CCC(=O)O)C(=O)O)cc1", "outcome": "inactive"}
    ]},
    {"read-out": "Interleukin-8 (IL8), CXCL8 (gene 3576)", "assay": "BSK_SAg_IL8: BioMAP Diversity Plus: SAg Assay for Interleukin-8 (IL8) Biomarker Activity (AID 2283094)", "conditions": "primary human HUVEC with PBMC; actives raise or lower the signal", "procedure,_shortened": "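Chemicals were dosed onto a human endothelial–PBMC co-culture, and IL-8 was quantified by ELISA after 24 h. Both increases and decreases were fitted relative to DMSO.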", "values": [
      {"smiles": "Cc1ccc(N=Nc2c(O)ccc3ccccc23)c(C)c1", "outcome": "inactive"},
      {"smiles": "Oc1ccc(Cc2ccccc2O)cc1", "outcome": "inactive"},
      {"smiles": "Cc1ccc(C(=O)c2ccccc2)cc1", "outcome": "inactive"},
      {"smiles": "O=P(O)(O)CCC(F)(F)C(F)(F)C(F)(F)C(F)(F)C(F)(F)C(F)(F)F", "outcome": "inactive"},
      {"smiles": "O=S(=O)(O)C(F)(F)C(F)(F)C(F)(F)C(F)(F)C(F)(F)C(F)(F)C(F)(F)C(F)(F)C(F)(F)C(F)(F)F", "outcome": "inactive"},
      {"smiles": "OCC(F)(F)C(F)(F)C(F)(F)C(F)(F)C(F)(F)C(F)(F)C(F)(F)C(F)(F)C(F)(F)C(F)(F)C(F)(F)F", "outcome": "inactive"},
      {"smiles": "O=C1c2ccc(O)c(O)c2C(=O)c2c(O)ccc(O)c21", "outcome": "inactive"},
      {"smiles": "CC(=O)Nc1ccc(O)cc1", "outcome": "inactive"},
      {"smiles": "NC(=NCCCCCCN=C(N)/N=C(\\N)Nc1ccc(Cl)cc1)/N=C(\\N)Nc1ccc(Cl)cc1", "AC50": "0.896 µM (active)"},
      {"smiles": "CN(C)c1ccc(C(=C2C=CC(=[N+](C)C)C=C2)c2ccccc2)cc1", "AC50": "2.78 µM (active)"},
      {"smiles": "CN(C)CCOC(c1ccccc1)c1ccccc1", "outcome": "inactive"},
      {"smiles": "CC1=NN(c2ccccc2)C(=O)C1", "outcome": "inactive"},
      {"smiles": "O=C1NS(=O)(=O)c2ccccc21", "outcome": "inactive"},
      {"smiles": "O=C(CCCN1CCC(O)(c2ccc(Cl)cc2)CC1)c1ccc(F)cc1", "outcome": "inactive"},
      {"smiles": "CCC(C)c1ccccc1O", "note": "(stereo unspecified)", "outcome": "inactive"},
      {"smiles": "CCCCCCCCCCCCCCC", "outcome": "inactive"},
      {"smiles": "CC(C)(C)c1ccc(O)c(O)c1", "AC50": "20 µM (active)"},
      {"smiles": "CCCCCCCCCCCCCCCCCC[N+](C)(C)Cc1ccccc1", "AC50": "10 µM (active)"},
      {"smiles": "O=C(NO)c1ccccc1", "outcome": "inactive"},
      {"smiles": "CCCCC(CC)C(=O)O", "note": "(stereo unspecified)", "outcome": "inactive"},
      {"smiles": "CCCCCCCCCCCCOS(=O)(=O)O", "outcome": "inactive"},
      {"smiles": "COc1cccc(O)c1", "outcome": "inactive"},
      {"smiles": "O=C(O)CCC(F)(F)C(F)(F)C(F)(F)C(F)(F)C(F)(F)C(F)(F)F", "outcome": "inactive"},
      {"smiles": "CN(Cc1cnc2nc(N)nc(N)c2n1)c1ccc(C(=O)N[C@@H](CCC(=O)O)C(=O)O)cc1", "outcome": "inactive"}
    ]},
    {"read-out": "not listed separately", "assay": "BSK_SAg_Proliferation: Cell Proliferation Assessment in the BioMAP Diversity Plus: SAg Assay (AID 2283095);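 also: relative cell number as total protein by SRB absorbance in sub-confluent culture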", "conditions": "primary human HUVEC with PBMC", "procedure,_shortened": "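Absorbance of sulforhodamine B at 560 nm reports total protein in a human vascular endothelial/PBMC co-culture after 96 h chemical exposure. Gain or loss of signal is fitted in both directions against DMSO.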", "values": [
      {"smiles": "Cc1ccc(N=Nc2c(O)ccc3ccccc23)c(C)c1", "AC50": "4.79 µM (active)"},
      {"smiles": "Oc1ccc(Cc2ccccc2O)cc1", "outcome": "inactive"},
      {"smiles": "Cc1ccc(C(=O)c2ccccc2)cc1", "outcome": "inactive"},
      {"smiles": "O=P(O)(O)CCC(F)(F)C(F)(F)C(F)(F)C(F)(F)C(F)(F)C(F)(F)F", "outcome": "inactive"},
      {"smiles": "O=S(=O)(O)C(F)(F)C(F)(F)C(F)(F)C(F)(F)C(F)(F)C(F)(F)C(F)(F)C(F)(F)C(F)(F)C(F)(F)F", "outcome": "inactive"},
      {"smiles": "OCC(F)(F)C(F)(F)C(F)(F)C(F)(F)C(F)(F)C(F)(F)C(F)(F)C(F)(F)C(F)(F)C(F)(F)C(F)(F)F", "AC50": "476 nM (active) and 63.9 nM (active)"},
      {"smiles": "O=C1c2ccc(O)c(O)c2C(=O)c2c(O)ccc(O)c21", "outcome": "inactive"},
      {"smiles": "CC(=O)Nc1ccc(O)cc1", "outcome": "inactive"},
      {"smiles": "NC(=NCCCCCCN=C(N)/N=C(\\N)Nc1ccc(Cl)cc1)/N=C(\\N)Nc1ccc(Cl)cc1", "AC50": "2.72 µM (active)"},
      {"smiles": "CN(C)c1ccc(C(=C2C=CC(=[N+](C)C)C=C2)c2ccccc2)cc1", "AC50": "0.0153 µM (active)"},
      {"smiles": "CN(C)CCOC(c1ccccc1)c1ccccc1", "outcome": "inactive"},
      {"smiles": "CC1=NN(c2ccccc2)C(=O)C1", "outcome": "inactive"},
      {"smiles": "O=C1NS(=O)(=O)c2ccccc21", "outcome": "inactive"},
      {"smiles": "O=C(CCCN1CCC(O)(c2ccc(Cl)cc2)CC1)c1ccc(F)cc1", "AC50": "27 µM (active)"},
      {"smiles": "CCC(C)c1ccccc1O", "note": "(stereo unspecified)", "outcome": "inactive"},
      {"smiles": "CCCCCCCCCCCCCCC", "outcome": "inactive"},
      {"smiles": "CC(C)(C)c1ccc(O)c(O)c1", "AC50": "2.68 µM (active)"},
      {"smiles": "CCCCCCCCCCCCCCCCCC[N+](C)(C)Cc1ccccc1", "AC50": "0.312 µM (active)"},
      {"smiles": "O=C(NO)c1ccccc1", "outcome": "inactive"},
      {"smiles": "CCCCC(CC)C(=O)O", "note": "(stereo unspecified)", "outcome": "inactive"},
      {"smiles": "CCCCCCCCCCCCOS(=O)(=O)O", "outcome": "inactive"},
      {"smiles": "COc1cccc(O)c1", "outcome": "inactive"},
      {"smiles": "O=C(O)CCC(F)(F)C(F)(F)C(F)(F)C(F)(F)C(F)(F)C(F)(F)F", "outcome": "inactive"},
      {"smiles": "CN(Cc1cnc2nc(N)nc(N)c2n1)c1ccc(C(=O)N[C@@H](CCC(=O)O)C(=O)O)cc1", "AC50": "3.39 µM (active) and 2.18 µM (active) and 1.17 µM (active)"}
    ]},
    {"read-out": "not listed separately", "assay": "BSK_SAg_SRB: Viability Assessment in the BioMAP Diversity Plus: SAg Assay (AID 2283096);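 also: cells read one day after compound addition; hits may be either gain or loss of signal compared with DMSO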", "conditions": "primary human HUVEC with PBMC", "procedure,_shortened": "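This overt-cytotoxicity endpoint quantifies protein in human endothelial/PBMC co-cultures at 24 h using SRB absorbance (560 nm) after trichloroacetic acid fixation. Values reflect signal change from the DMSO negative control, fitted bidirectionally.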", "values": [
      {"smiles": "Cc1ccc(N=Nc2c(O)ccc3ccccc23)c(C)c1", "outcome": "inactive"},
      {"smiles": "Oc1ccc(Cc2ccccc2O)cc1", "outcome": "inactive"},
      {"smiles": "Cc1ccc(C(=O)c2ccccc2)cc1", "outcome": "inactive"},
      {"smiles": "O=P(O)(O)CCC(F)(F)C(F)(F)C(F)(F)C(F)(F)C(F)(F)C(F)(F)F", "outcome": "inactive"},
      {"smiles": "O=S(=O)(O)C(F)(F)C(F)(F)C(F)(F)C(F)(F)C(F)(F)C(F)(F)C(F)(F)C(F)(F)C(F)(F)C(F)(F)F", "AC50": "13.2 µM (active)", "outcome": "inactive"},
      {"smiles": "OCC(F)(F)C(F)(F)C(F)(F)C(F)(F)C(F)(F)C(F)(F)C(F)(F)C(F)(F)C(F)(F)C(F)(F)C(F)(F)F", "outcome": "inactive"},
      {"smiles": "O=C1c2ccc(O)c(O)c2C(=O)c2c(O)ccc(O)c21", "outcome": "inactive"},
      {"smiles": "CC(=O)Nc1ccc(O)cc1", "outcome": "inactive"},
      {"smiles": "NC(=NCCCCCCN=C(N)/N=C(\\N)Nc1ccc(Cl)cc1)/N=C(\\N)Nc1ccc(Cl)cc1", "AC50": "4.89 µM (active)"},
      {"smiles": "CN(C)c1ccc(C(=C2C=CC(=[N+](C)C)C=C2)c2ccccc2)cc1", "AC50": "0.0747 µM (active)"},
      {"smiles": "CN(C)CCOC(c1ccccc1)c1ccccc1", "outcome": "inactive"},
      {"smiles": "CC1=NN(c2ccccc2)C(=O)C1", "outcome": "inactive"},
      {"smiles": "O=C1NS(=O)(=O)c2ccccc21", "outcome": "inactive"},
      {"smiles": "O=C(CCCN1CCC(O)(c2ccc(Cl)cc2)CC1)c1ccc(F)cc1", "AC50": "19 µM (active)"},
      {"smiles": "CCC(C)c1ccccc1O", "note": "(stereo unspecified)", "outcome": "inactive"},
      {"smiles": "CCCCCCCCCCCCCCC", "outcome": "inactive"},
      {"smiles": "CC(C)(C)c1ccc(O)c(O)c1", "AC50": "29.1 µM (active)"},
      {"smiles": "CCCCCCCCCCCCCCCCCC[N+](C)(C)Cc1ccccc1", "AC50": "2.67 µM (active)"},
      {"smiles": "O=C(NO)c1ccccc1", "outcome": "inactive"},
      {"smiles": "CCCCC(CC)C(=O)O", "note": "(stereo unspecified)", "outcome": "inactive"},
      {"smiles": "CCCCCCCCCCCCOS(=O)(=O)O", "outcome": "inactive"},
      {"smiles": "COc1cccc(O)c1", "outcome": "inactive"},
      {"smiles": "O=C(O)CCC(F)(F)C(F)(F)C(F)(F)C(F)(F)C(F)(F)C(F)(F)F", "outcome": "inactive"},
      {"smiles": "CN(Cc1cnc2nc(N)nc(N)c2n1)c1ccc(C(=O)N[C@@H](CCC(=O)O)C(=O)O)cc1", "outcome": "inactive"}
    ]}
  ]
}
